High-throughput results (PubChem)
SENP8 block-1 = human SENP8 protease inhibitors, primary screen, biochemical, fluorescence, Nedd8 protein substrate, uHTS; hit rate 0.64% among 360,000; Sentrin-specific protease 8 (Homo sapiens), Q96LD8; AID 602440, 2012; recombinant SENP8; inhibition, % at 20 µM; in the data active = inhibition mostly above about 40%, no sharp cut-off; inactive = mostly below about 27%
Target sequence (Q96LD8 whole entry, looked up): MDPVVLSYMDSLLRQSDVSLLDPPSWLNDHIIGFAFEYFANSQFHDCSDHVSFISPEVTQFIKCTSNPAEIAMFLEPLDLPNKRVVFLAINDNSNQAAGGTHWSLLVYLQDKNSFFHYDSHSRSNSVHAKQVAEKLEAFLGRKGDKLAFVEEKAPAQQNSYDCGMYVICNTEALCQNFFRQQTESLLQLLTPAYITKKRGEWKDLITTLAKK
PPC-1+TRAIL kill = compounds killing PPC-1 cancer cells with TRAIL present, primary screen, TRAIL potentiator project, ATPLite luminescence, uHTS; PPC-1 cells + TRAIL, ATPLite viability luminescence; cell killing (% activity), % at 4 µM or 5 µM; hit rate 0.41% among 220,000;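 active = cell killing above 50% in the first pass at 4 µM, then a duplicate retest at 5 µM averaging 50% or more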
SENP7 block = SENP7 protease inhibitors, primary screen, biochemical, luminescence, uHTS. AID 434973, 2010. hit rate 1.5% among 330,000. inhibition, % at 5 µM. recombinant SENP7, Z-RLRGG-aminoluciferin luminescence, 40 min. Sentrin-specific protease 7 (Homo sapiens), Q9BQF6;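 active = inhibition above about 50% at the single test dose, limit read from the data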
SENP8 block-2 = SENP8 protease inhibitors, primary screen, biochemical, luminescence; inhibition, % at 10 µM; Sentrin-specific protease 8 (Homo sapiens), Q96LD8; hit rate 1.2% among 330,000; purified SENP8, Z-RLRGG-aminoluciferin cleavage; in the data active = inhibition above about 50%
SENP6 block = SENP6 protease inhibitors, primary screen, biochemical, luminescence, uHTS; Sentrin-specific protease 6 (Homo sapiens), Q9GZR1; AID 2599, 2010; inhibition, % at 10 µM; Recombinant SENP6 catalytic domain, aminoluciferin luminescence; hit rate 1.8% among 330,000;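 active = inhibition above about 50% at the single tested dose, limit read from the data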
TRAIL sens C8 = viability loss with TRAIL in NB7+C8 cells, primary screen, TRAIL sensitizer project, cell-based, ATPlite luminescence; inhibition (viability loss, TRAIL sensitization), % at 10 µM; hit rate 1% among 360,000;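 active = compounds causing at least 50% loss of cell viability in the single-dose screen, relative to plate controls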
SENP8 confirm = SENP8 protease inhibitors, retest, confirmation, biochemical, luminescence, single concentration | shares compounds with SENP7 block | hit rate 40% among 6,200 | inhibition, % at 12.5 µM | AID 488912, 2010 | Recombinant SENP8, Z-RLRGG-aminoluciferin luminescence, 60 min;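 active = mean inhibition across replicates above about 50%, limit read from the data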
SENP6 confirm = SENP6 protease inhibitors, confirmation, biochemical, luminescence, single concentration; inhibition, % at 12.5 µM; recombinant SENP6, Z-RLRGG-aminoluciferin luminescence; hit rate 58% among 6,200; shares compounds with SENP7 block
SENP7 conf = SENP7 protease inhibitors, retest, confirmation, biochemical, luminescence, single concentration; AID 488917, 2010; shares compounds with SENP7 block; recombinant SENP7, Z-RLRGG-aminoluciferin luminescence, 40 min; hit rate 69% among 6,200; inhibition, % at 12.5 µM
Casp3 SENP sel = caspase-3 protease inhibitors, confirmation, selectivity assay for SENP inhibitor project, biochemical, single concentration; shares compounds with SENP7 block; purified caspase-3, Z-DEVD-aminoluciferin luminescence, 60 min; inhibition, % at 12.5 µM; hit rate 60% among 6,200;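 active = mean inhibition above about 50%, limit read from the data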
Target sequence (P42574 28-227 limits assumed): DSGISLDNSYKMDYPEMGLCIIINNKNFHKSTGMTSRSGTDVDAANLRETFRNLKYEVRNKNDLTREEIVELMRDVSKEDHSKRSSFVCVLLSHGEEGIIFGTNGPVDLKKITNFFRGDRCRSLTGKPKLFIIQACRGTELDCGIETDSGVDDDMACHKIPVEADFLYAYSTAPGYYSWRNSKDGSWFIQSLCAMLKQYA
Luc interf = counter-screen for SENP inhibitors: luminescence interference; shares compounds with SENP7 block; Pre-incubated SENP8/Z-RLRGG-aminoluciferin, luciferase luminescence interference; inhibition, % at 12.5 µM; hit rate 39% among 6,200; AID 488919;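 active = mean inhibition above about 50% when retested at one dose, limit read from the data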
A number is an active result. Shown are actives, neighbours in structure and some others; about 3% of the full set was active somewhere.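 Rule for the calls, unless noted: active = mean inhibition above about 50% in the one-dose retest (limit read from the data); inactive = the rest.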

Results for COc1c(O)ccc(/C=C(\C#N)c2nc3ccccc3[nH]2)c1[N+](=O)[O-] ?
SENP8 block-1: inactive; PPC-1+TRAIL kill: inactive; SENP7 block: inactive; SENP8 block-2: inactive; SENP6 block: 54; TRAIL sens C8: inactive; SENP8 confirm: inactive; SENP6 confirm: inactive; SENP7 conf: 59; Casp3 SENP sel: inactive; Luc interf: inactive

How did Cc1ccsc1/C=N/N=C/c1sccc1C do in these assays?
SENP8 block-1: inactive; SENP7 block: 98; SENP8 block-2: 95; SENP6 block: inactive; TRAIL sens C8: inactive; SENP8 confirm: inactive; SENP6 confirm: 98; SENP7 conf: 103; Casp3 SENP sel: 86; Luc interf: 87

How did CN(CC(=O)NCc1ccco1)S(=O)(=O)c1ccc(F)cc1 do in these assays?
SENP8 block-1: inactive; SENP7 block: inactive; SENP8 block-2: inactive; SENP6 block: inactive; TRAIL sens C8: inactive

How did COc1cccc2oc3ccc(C#Cc4ccccn4)cc3c(=O)c12 do in these assays?
SENP8 block-1: inactive; SENP7 block: 100; SENP8 block-2: 94; SENP6 block: 100; TRAIL sens C8: 69; SENP8 confirm: 73; SENP6 confirm: 90; SENP7 conf: 100; Casp3 SENP sel: 91; Luc interf: 75

What do the screens show for `Cc1ccccc1C(=O)N1CCC(C(=O)Nc2ccc(S(=O)(=O)N3CCCCC3)cc2)CC1`?
SENP8 block-1: inactive; SENP7 block: inactive; SENP8 block-2: inactive; SENP6 block: inactive; TRAIL sens C8: inactive

How did O=C(OCC(=O)N1CCc2ccccc21)c1ccccc1F do in these assays?
SENP8 block-1: inactive; SENP7 block: inactive; SENP8 block-2: inactive; SENP6 block: 58; TRAIL sens C8: inactive; SENP8 confirm: inactive; SENP6 confirm: inactive; SENP7 conf: 76; Casp3 SENP sel: 64; Luc interf: inactive

Results for COc1ccc(C(=O)Nc2nc3ccc(OC)cc3s2)cc1 ?
SENP8 block-1: inactive; SENP7 block: inactive; SENP8 block-2: inactive; SENP6 block: inactive; TRAIL sens C8: inactive

What do the screens show for `O=C(O)C1CC(c2ccccc2)=NO1` (stereo not drawn)?
SENP8 block-1: inactive; PPC-1+TRAIL kill: inactive; SENP7 block: 95; SENP8 block-2: inactive; SENP6 block: inactive; TRAIL sens C8: inactive; SENP8 confirm: inactive; SENP6 confirm: inactive; SENP7 conf: inactive; Casp3 SENP sel: inactive; Luc interf: inactive

What do the screens show for `CCn1c(/N=C/c2c[nH]c3ccccc23)nc2ccccc21`?
SENP8 block-1: inactive; PPC-1+TRAIL kill: inactive; SENP7 block: inactive; SENP8 block-2: 53; SENP6 block: 72; TRAIL sens C8: inactive; SENP8 confirm: 69; SENP6 confirm: 71; SENP7 conf: 92; Casp3 SENP sel: inactive; Luc interf: 79

How did COc1ccc2c(c1OC)C(=O)N1c3ccccc3COC21 (stereo not drawn) do in these assays?
SENP8 block-1: inactive; PPC-1+TRAIL kill: inactive; SENP7 block: inactive; SENP8 block-2: inactive; SENP6 block: inactive; TRAIL sens C8: inactive
